For the first assay, the system named is PPARg homodimer (NR concentration 180 nM). As to the kind of experiment: PBM binding z-score (relative to random genomic background probes); higher = stronger binding; sequences stand for … in GC…GCGATTGACAGCGTAGAATGAAGG
In outline: (§1)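 Ligand-free nuclear receptor dimers were bound for 1 h to custom Agilent 4×180K protein-binding microarrays. Detection used antibodies against each partner (one per run). Binding z-scores rest on regression-normalized fluorescence, with random background probes as the reference.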
Sequence ATCTCTAGGTAAAGATAGTTCGGTGAATGCAAAT showed a PBM binding z-score of 0.784.
The same measure, in the same setting: in the case of TCTAGCAGTCCAGAGGGTCACTCAAGAGGTACGG it was 0.412; in that of CCTAGCAGGCCAATCTGGGACACTCAAGGCTTGA, -0.694; in that of TCTGACAGGTGAAGGTAACTCAGGTACGCAGTCG, 0.45.
Turning to TATACAGGCTCAAAGGCCAGAGTACGAATGTCGA, the PBM binding z-score was -0.146.
Turning to GGAACGAGGGCATTCGAGTTAATAGCATGGCGAT, the PBM binding z-score is 0.00587.
Sequence CCTACTGGGCCAATGGTCATTGATTCCAATGCTC registered a PBM binding z-score of -0.104.
On the same count and under the same terms, the same measure for GCTGCTAGGTCAACTGATGGTCGGCTAAAGCTCG: 0.839.
ACTCGGAGGACCAAGGTCAGAGCTACGCCAGTGA returned a PBM binding z-score of 1.18.
Still for that read-out and setting: in the case of GGAACGAAGGCAAAGTTGATAGCATCTGTCGACG it was -0.879.
Still for that read-out and setting: the same measure for GGAACGAGGGCATGCGAGTTGATAGCATGGCGAT: -0.621; for TCTTGTAGATCACGCAGGTTAAGAAAGCCTGAGT: 0.083; for TCTTGTAGAACAAGCAGGTTAAGAAAGCCTGAGT: -0.0982.
Same read-out and setting: the same measure for AATACCGGGTCATCGTAGGCCAGAGTACGCACAG: 2.01; for CCTAGCAGGCCAATCTGAGTCACTCAAGGCTTGA: 0.0523; for AGTCAAAGTTCATCTAGGTAAGGTAAGATATGCT: 3.1.
The sequence AGAACAAGGGCAATGAGTTGATAGCACGGGTGGC displayed a PBM binding z-score of 0.058.
The same measure, in the same setting: in the case of CAAACTAGGGCACAGAGGTCAAAGTCCGTGCGTA it was 4.24; in that of ATCGAAAGGTCGACGGGGTGAGTATACACCGTTT, 2.18; in that of TAGCCGAGGTCATGGGCCAGTATACCACGCGAAC, 2.7.
On the same count and under the same terms, the same measure for TCTAGTTGGTCACGGAGGTAACACACGACGGGTA: 0.896; for CCTACTGGGCCAGGGTCATTGATCAGTCAAAGCA: 0.994.
Same read-out and setting: the same measure for TCTGCTAGGTCAACGATGGACAGCTAATCTGCTA: 1.08.
The sequence TCATATAGGTAAAGGTTAAAGTCGAACGATATGA registered a PBM binding z-score of 1.53.
Take ACTAGTAGGCCAAGTTTGGGTCACTCAAACAAAG: the PBM binding z-score was 0.944.
The sequence TCTTGTAGAACAGCAGGTTAAGAAAGCTGGCCAA showed a PBM binding z-score of -0.509.
As to CCTATTAGTTGACCATAAGGGCTACCGAAGCTCG, the PBM binding z-score was 1.99.
Still for that read-out and setting: the same measure for GCAGACAGGTGAAACGCGGGTAACTCAGGGTGGC: -0.647; for CCTAGTTGGTCAGGAGGTCAAACACCGGATATGA: 3.46; for TCGAGTAGGTTACAAATGGGGCATTCAGCTTTCT: 0.131.
Same read-out and setting: the same measure for GCTGCTAGGTCAGGTAGGTCAGCTAACGGGTACG: 1.34; for CCTAGTTGGTGAAGGTCACACACGCTATAGGTAC: 2.47; for CTACCAAGGTGAACAAGGCCGTTGATTACTATTC: 0.346.
Same read-out and setting: the same measure for TATACAGGGTCAAAGGCCAGAGTCCGAATGTCGA: 2.08; for CGTCCAAGGTCAAAGGTCAGTGTAGAGATGACGG: 5.56.
Regarding GTACGAAGGTGAATAGGTCGTTGATGAGTAGGCG, the PBM binding z-score stood at 0.859.
On to CCTTACGGGTCAAGGTTATAGTACGGGTGGTACG, for which the PBM binding z-score was 2.79.
Take ACAATGAGGTTATTAAGATCAGGGAATTGCGGTC: the PBM binding z-score stood at 0.869.
Sequence TCGAGTAGGTTACCAATGGGGCACTCAGCTTTCT had a PBM binding z-score of -0.453.
Still for that read-out and setting: the same measure for CCTACTGGGCCATTCAGAGGTCCTTGATCATATG: -0.0171.

The subject of a further assay is PXR:RXRa (NR concentration 270 nM, RXRa partner concentration 90 nM). The assay is described as above. Summed up: as §1
In the case of ATCTCTAGGTAAAGATAGTTCGGTGAATGCAAAT, the PBM binding z-score worked out at 0.102.
TCTAGCAGTCCAGAGGGTCACTCAAGAGGTACGG: the PBM binding z-score stood at 1.67.
On to CCTAGCAGGCCAATCTGGGACACTCAAGGCTTGA, for which the PBM binding z-score was -0.828.
For TCTGACAGGTGAAGGTAACTCAGGTACGCAGTCG, the PBM binding z-score turned out to be 0.483.
On to TATACAGGCTCAAAGGCCAGAGTACGAATGTCGA, for which the PBM binding z-score is -0.262.
Same read-out and setting: the same measure for GGAACGAGGGCATTCGAGTTAATAGCATGGCGAT: 3.48; for CCTACTGGGCCAATGGTCATTGATTCCAATGCTC: -0.581.
GCTGCTAGGTCAACTGATGGTCGGCTAAAGCTCG: the PBM binding z-score stood at 1.4.
The same measure, in the same setting: in the case of ACTCGGAGGACCAAGGTCAGAGCTACGCCAGTGA it was 1.34; in that of GGAACGAAGGCAAAGTTGATAGCATCTGTCGACG, -0.707.
On the same count and under the same terms, the same measure for GGAACGAGGGCATGCGAGTTGATAGCATGGCGAT: 3.59; for TCTTGTAGATCACGCAGGTTAAGAAAGCCTGAGT: 0.585.
For TCTTGTAGAACAAGCAGGTTAAGAAAGCCTGAGT, the PBM binding z-score turned out to be 0.365.
Consider AATACCGGGTCATCGTAGGCCAGAGTACGCACAG, for which the PBM binding z-score was determined as 4.56.
Sequence CCTAGCAGGCCAATCTGAGTCACTCAAGGCTTGA yielded a PBM binding z-score of -0.832.
On to AGTCAAAGTTCATCTAGGTAAGGTAAGATATGCT, for which the PBM binding z-score stood at 5.24.
The same measure, in the same setting: the same measure for AGAACAAGGGCAATGAGTTGATAGCACGGGTGGC: 0.978.
Still for that read-out and setting: in the case of CAAACTAGGGCACAGAGGTCAAAGTCCGTGCGTA it was 6.12.
Same read-out and setting: in the case of ATCGAAAGGTCGACGGGGTGAGTATACACCGTTT it was 3.64; in that of TAGCCGAGGTCATGGGCCAGTATACCACGCGAAC, 5.24; in that of TCTAGTTGGTCACGGAGGTAACACACGACGGGTA, 0.407.
CCTACTGGGCCAGGGTCATTGATCAGTCAAAGCA yielded a PBM binding z-score of 3.06.
For TCTGCTAGGTCAACGATGGACAGCTAATCTGCTA, the PBM binding z-score is 1.32.
Still for that read-out and setting: the same measure for TCATATAGGTAAAGGTTAAAGTCGAACGATATGA: 2.1; for ACTAGTAGGCCAAGTTTGGGTCACTCAAACAAAG: 0.935.
For TCTTGTAGAACAGCAGGTTAAGAAAGCTGGCCAA, the PBM binding z-score is 0.0552.
Turning to CCTATTAGTTGACCATAAGGGCTACCGAAGCTCG, the PBM binding z-score came to 0.0462.
The sequence GCAGACAGGTGAAACGCGGGTAACTCAGGGTGGC registered a PBM binding z-score of -0.0302.
On the same count and under the same terms, in the case of CCTAGTTGGTCAGGAGGTCAAACACCGGATATGA it was 4.59; in that of TCGAGTAGGTTACAAATGGGGCATTCAGCTTTCT, 0.0276; in that of GCTGCTAGGTCAGGTAGGTCAGCTAACGGGTACG, 1.65.
The sequence CCTAGTTGGTGAAGGTCACACACGCTATAGGTAC displayed a PBM binding z-score of 3.34.
Still for that read-out and setting: in the case of CTACCAAGGTGAACAAGGCCGTTGATTACTATTC it was 0.327.
Still for that read-out and setting: the same measure for TATACAGGGTCAAAGGCCAGAGTCCGAATGTCGA: 4.27; for CGTCCAAGGTCAAAGGTCAGTGTAGAGATGACGG: 7.16; for GTACGAAGGTGAATAGGTCGTTGATGAGTAGGCG: 0.754.
The same measure, in the same setting: in the case of CCTTACGGGTCAAGGTTATAGTACGGGTGGTACG it was 3.75.
Regarding ACAATGAGGTTATTAAGATCAGGGAATTGCGGTC, the PBM binding z-score was 1.58.
In turn, TCGAGTAGGTTACCAATGGGGCACTCAGCTTTCT registered a PBM binding z-score of 0.0109.
Same read-out and setting: the same measure for CCTACTGGGCCATTCAGAGGTCCTTGATCATATG: -0.621.
